Structures are written as SMILES. Records with an inconclusive call do not appear. The source made the active and inactive calls. The call rests on the fitted dose curve; in most records, active means well fitted inhibition curve with a large enough effect in the polarisation, with a control signal flat (not every such curve was filed as active); inconclusive means small, poorly fitted or top-dose-only effect, or effect the other way; inactive means flat fitted curve, though single readings scatter; the % refers to the polarisation.

In this experiment the target is Peptidyl-prolyl cis-trans isomerase NIMA-interacting 1 (Homo sapiens) (UniProt Q13526). As to the kind of experiment: qHTS Validation Assay to Find Inhibitors of Pin1 (AID 504536). Particulars: Pin1 fluorescence polarization peptide binding assay; series mostly up to 57.5 µM. From the text: NIH Molecular Libraries Probe Production Network [MLPCN]
Chain of Peptidyl-prolyl cis-trans isomerase NIMA-interacting 1 (Homo sapiens) (Q13526 whole entry, looked up): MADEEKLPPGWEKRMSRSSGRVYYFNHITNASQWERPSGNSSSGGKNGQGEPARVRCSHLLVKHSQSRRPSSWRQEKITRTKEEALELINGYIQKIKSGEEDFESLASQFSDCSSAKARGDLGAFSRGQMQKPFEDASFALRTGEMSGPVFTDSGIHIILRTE
NIH Chemical Genomics Center [NCGC]
The unique chemical properties of Pro allow for the adoption of two completely distinct amide bond conformations (cis and trans). Peptidyl-prolyl cis/trans isomerases (PPIases) are evolutionary conserved enzymes that catalyze cis/trans isomerization of peptidyl-prolyl peptide bonds. Distinct from all other PPIases such as cyclophilins and FK506-binding proteins (FKBPs), Pin1 binds a subset of phos.Ser/Thr-Pro-containing proteins using its protein-targeting WW domain and isomerizes only specific phos.Ser/Thr-Pro bonds, which cannot be effectively catalyzed by other known PPIases.
Pin1-catalyzed conformational regulation can control a spectrum of activities of many key regulators in diverse cellular processes such as cell growth, genotoxic and other stress responses, immune response, germ cell development, neuronal differentiation and survival. Pin1 has emerged as a novel molecular timer that modulates its multiple targets at various steps of a given cellular process to synergistically control the amplitude and duration of a cellular response or process. Importantly, Pin1 is tightly regulated by multiple levels and its deregulation has an important role in a growing number of pathological conditions, including cancer, Alzheimer's disease, aging, asthma and microbial infection, providing a potentially new therapeutic option.
The goal of this screen is to find small-molecule inhibitors of Pin1 using a fluorescence polarization competition assay. A HiFluor-488-labeled peptide binds to the active site of Pin1 and can be displaced by compounds. Compounds were screened as a concentration-titration series that ranged from 57 uM to 0.7 nM.
NCGC Assay Protocol Summary:
Pin1 (0.6 uM) was dispensed into black, solid 1536-well plates at 2 uL/well in 10 mM HEPES (pH 7.5), 10 mM NaCl, 0.01% Tween20, 1 mM DTT, and 1% glycerol. Then, 23 nL of compounds or DMSO were delivered to each well using a pin tool. Two uL of Pin1-1b-HiFluor488 peptide (10 mM HEPES (pH 7.5), 10 mM NaCl, 0.01% Tween20, 1 mM DTT, and 1% glycerol, 0.02 uM Pin1-1b-HiFluor488) was then dispensed, and plates were incubated at room temperature for 10 min. The plates were measured on a ViewLux plate reader for fluorescence polarization signal using a 480/20 nM nm excitation filter and 540/25 nM nm S and P emission filters with a 20 second exposure. The %Activity was determined from the corrected fluorescence polarization values. Unlabeled Pin1-1c peptide was used as a control (3.5 mM two-fold serial; 20 uM final concentration) along with a 1x (0.3 uM) and 0x (no-enzyme) Pin1 enzyme control to normalize %Activity of identified inhibitors; 0x enzyme values corresponded to 100%Activity (full inhibition), while 1x Pin1 enzyme values were used to normalize 0%Activity (no inhibition).
Concentration-response curves were fitted to the signals arising from the resulting fluorescence polarization. The concentration-effect curves were then classified based on curve quality (r2), response magnitude and degree of measured activity, and compounds were subsequently categorized based on their curve class.
Keywords: Peptidyl prolyl isomerase, Pin1, fluorescence polarization, MLSMR, MLPCN, NIH Roadmap, qHTS, NCGC
A general note: qHTS replaces the single test concentration by a dilution series.
In the case of `C=C(C)[C@H]1CN[C@H](C(=O)O)[C@H]1CC(=O)O`, the compound was called inactive.
As to `CC(C)N(CCC(C(N)=O)(c1ccccc1)c1ccccn1)C(C)C` (stereo not drawn), the compound was called inactive.
`COc1ccc2c(c1OC)C(=O)O[C@H]2[C@@H]1c2cc3c(cc2CCN1C)OCO3`: the call was inactive.
`O=C(CCCN1CCC2(CC1)C(=O)NCN2c1ccccc1)c1ccc(F)cc1`: the compound was classed as inactive.
For `CC(C)c1cccc(C(C)C)c1O`, the call was inactive.
The same measure for `O=C(O)CCCc1ccc(N(CCCl)CCCl)cc1`: “inactive”; for `Cc1ncsc1CCCl`: “inactive”.
The same measure for `CC(C)(C)NCC(O)c1ccccc1Cl` (stereo not drawn): “inactive”; for `CC(NC(C)(C)C)C(=O)c1cccc(Cl)c1` (stereo not drawn): “inactive”; for `O=P1(N(CCCl)CCCl)NCCCO1` (stereo not drawn): “inactive”.
With `NCCc1ccc(O)cc1`, the result was inactive.
Turning to `CN1C(=O)CCS(=O)(=O)C1c1ccc(Cl)cc1` (stereo not drawn), the call was inactive.
For `O=c1[nH]oc2c1CCNC2` the value was “inactive”.

For the origin of these results see PubChem BioAssay (NCATS).
